Compound activity deposited in PubChem by National Center for Advancing Translational Sciences (NCATS).
VACV Venus inh: vaccinia inhibition (Venus reporter); Vaccinia virus Venus reporter expression, fluorescence; Potency, µM (highest dose often 36.5 µM), most hits filed as inhibitors; actives 0.46% (n = 330,000); AID 720580; calls by dose curve; tested in A549 cells; further: nearly all actives have a fitted effect of over 30% in size
HCMV antiviral: inhibitors of human cytomegalovirus; activity change, negative = inhibition, % at 57.5 µM; AID 1259415; HFF cells, HCMV-luciferase reporter, 72 h; stronger effect = lower value; actives 4.5% (n = 410,000); in the data active means activity change below about -60%; inconclusive means no clear call, values can overlap the other calls; inactive means above about -39%
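Compounds were evaluated in HFFs infected with an HCMV luciferase reporter virus (MOI 1 PFU/cell). Luciferase in lysates collected 72 h post infection served as the replication measure.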
Sm TGR block: S. mansoni TGR enzyme inhibition. Potency, µM (doses to about 114 µM), usual class: inhibitors. Q962Y6. AID 485364. purified TGR, DTNB reduction, TNB absorbance 405 nm. actives 3% (n = 360,000); further: nearly all actives have a fitted effect of over 60% in size
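First, TGR (20 nM dispensed) and NADPH were mixed with compound. Second, a 15 min room-temperature incubation followed. Third, further NADPH and then DTNB were added to start the reaction. Finally, TNB absorbance was monitored kinetically.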
HCV inh: inhibitors of hepatitis C virus infection. actives 3.4% (n = 340,000). Huh7.5.1 HCVcc-Cre infection, luciferase reporter, 44 h. Potency, µM (doses to about 41.8 µM), actives largely listed as inhibitors
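Infectious HCV cell culture screen: compound-treated cells (1,000/well, pre-plated 4 h) are infected with HCVcc-Cre at roughly 0.5 moi and grown 44 h. Infection is quantified by luciferase signal after 15 min substrate incubation at room temperature.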
FMDV inh: antivirals against foot and mouth disease virus; FMDV antiviral cell-based qHTS; Potency, µM (titrated, usually from 57.9 µM), actives largely listed as inhibitors; actives 1.2% (n = 410,000); AID 1159524; calls by dose curve; tested in HEK293T cells; further: read-out not given here; nearly all actives have a fitted effect of over 45% in size
VACV mCherry inh: vaccinia inhibition (mCherry reporter); Potency, µM (series often up to 36.5 µM), usual class: inhibitors; Vaccinia virus mCherry reporter infection, fluorescence; actives 0.63% (n = 310,000); calls by dose curve; tested in A549 cells; further: nearly all actives have a fitted effect of over 35% in size
Of the large screens only hits and unclear results are named; the others gave an inactive call; ! = not confirmed by another sample. Compounds with a hit are over-represented: about 9.3% of the library has one in this group of screens. Unless noted, the call rests on the fitted dose curve; in most records, active means well fitted curve in the direction sought with a large enough effect; inconclusive means small, poorly fitted or top-dose-only effect, or another doubt; inactive means no such curve, though single readings can be large; an effect the other way counts as inactive or inconclusive.

CCOc1ccc(C(=O)Nc2ccc3nc(N(CC)CC)cc(C)c3c2)cc1	HCMV antiviral -86, FMDV inh 32µM (no result: HCV inh)
O=C(OCCN1C(=O)c2cccc3c(N4CCOCC4)ccc(c23)C1=O)c1ccc(Cl)cc1Cl	HCV inh inconclusive, FMDV inh 15.8µM, VACV mCherry inh inconclusive
COC(=O)c1[nH]c2cc(C)ccc2c1NC(=O)CN1CCN(c2ccccc2OC)CC1	HCV inh 10µM, FMDV inh inconclusive (no result: VACV mCherry inh)
COc1ccc(S(=O)(=O)/N=C2/NC(=O)/C(=C\c3ccco3)S2)cc1	Sm TGR block 45µM
COc1cccc(OCc2nc3ccccc3n2CCOc2ccc(C)cc2)c1	none (no result: HCV inh)
COc1ccc(OC)c(/C=C/c2c([N+](=O)[O-])c(=O)n(C)c(=O)n2C)c1	none
Cc1cc(N2CCCCC2)ccc1C=C1C(=O)N(C)C(=S)N(C)C1=O	Sm TGR block 7.1µM, HCV inh inconclusive, FMDV inh inconclusive
O=C(O)c1cccc(NCc2ccncc2)c1	HCMV antiviral -61 (no result: VACV Venus inh, HCV inh, FMDV inh, VACV mCherry inh)
COCCNc1nc(SCC(=O)N2CCN(c3ccccc3OC)CC2)nc2ccccc12	HCV inh 10µM, FMDV inh inconclusive (no result: VACV Venus inh, VACV mCherry inh)
CCOC(=O)N1CCN(C(=O)CCl)CC1	VACV Venus inh 3.2µM, Sm TGR block 40µM, HCV inh inconclusive, FMDV inh inconclusive, VACV mCherry inh 2.2µM
COc1cc(/C=c2\sc3n(c2=O)CCCN=3)ccc1O	VACV Venus inh inconclusive
Cc1cccc(C2c3[nH]c4ccccc4c3CCN2C(=O)c2noc3c2CCCC3)n1 (stereo not given)	HCV inh inconclusive (no result: VACV Venus inh, VACV mCherry inh)
COc1cc2c(cc1OC)C(c1ccccc1)N(C(=O)c1ccccc1F)CC2 (stereo not given)	none (no result: VACV Venus inh, VACV mCherry inh)
C[C@H](CO)N1C[C@H](C)[C@H](CN(C)C(=O)CC2CC2)Oc2cc(Br)ccc2S1(=O)=O	none (no result: Sm TGR block, HCV inh)
Cc1ccc(CNC(=O)c2sc3ccc(S(=O)(=O)N4CCCCC4)cc3c2N)cc1	HCV inh 32µM (no result: VACV Venus inh, HCMV antiviral, FMDV inh, VACV mCherry inh)
COc1ccc2c(CC(=O)Nc3ncc(C)s3)coc2c1	VACV Venus inh inconclusive, HCMV antiviral -77.5, HCV inh inconclusive
S=C(Nc1ccccc1)Nc1ccccc1Br	Sm TGR block 45µM
CCCCN(Cc1ccccc1)C(=O)CN(C)S(=O)(=O)c1ccc2c(c1)c(=O)n(C)c(=O)n2C	none (no result: HCV inh)
O=C(OCC(=O)N1CCCC1=O)C1COc2ccccc2O1 (stereo not given)	none
Cc1nn(-c2cc(N3CCCCC3)ccc2[N+](=O)[O-])c(=O)c2ccccc12	HCV inh inconclusive (no result: VACV Venus inh, VACV mCherry inh)
CCCCc1c(-c2ccccc2OC)ncn1C1CCCC1	HCMV antiviral -94 (no result: Sm TGR block, HCV inh)
CCOC(=O)c1cccn1C1C(=O)N(Cc2ccc(OC)cc2)c2ccc(F)cc21 (stereo not given)	none (no result: VACV Venus inh, Sm TGR block, HCV inh, FMDV inh, VACV mCherry inh)
CCCCNC(=O)c1nc2cc(C)c(C)cc2nc1-c1cccc(OC)c1	none (no result: VACV Venus inh, Sm TGR block, HCV inh, FMDV inh, VACV mCherry inh)
O=C(Oc1c(CN2CCOCC2)cc(Cl)c2cccnc12)c1ccc(F)cc1	HCMV antiviral -97, HCV inh 10µM (no result: VACV Venus inh, VACV mCherry inh)
c1ccc(-c2cccc(-c3ccccc3)n2)cc1	HCMV antiviral -65 (no result: VACV Venus inh, VACV mCherry inh)
CC(C)NC(=O)CSc1c2c(nc3ccccc13)CCCC2	HCMV antiviral -72
COc1ccccc1C(=O)Nc1nnc(S(=O)(=O)N2CCCCC2)s1	HCMV antiviral -73!
COc1ccccc1NCC(=O)N/N=C/c1c(O)ccc2ccccc12	HCMV antiviral -95, HCV inh 2.8µM (no result: VACV Venus inh, VACV mCherry inh)
Nc1nc(-c2ccccn2)nc(N)c1Cc1ccc(Cl)cc1Cl	HCMV antiviral -93.3, HCV inh 3.55µM, VACV mCherry inh inconclusive
CC(C)N(C(=NCc1ccccc1)NC(=O)c1ccccc1)C(C)C	HCMV antiviral -89
CC(=O)Nc1ccc(S(=O)(=O)NC2CCS(=O)(=O)C2)cc1Cl (stereo not given)	none
Cc1nc2sc(C(c3ccco3)N3CCN(c4ccccc4)CC3)c(O)n2n1 (stereo not given)	HCMV antiviral -100.0, Sm TGR block inconclusive
Nc1ccc2c(c1)C(=NO)c1cc([N+](=O)[O-])ccc1-2	HCMV antiviral -85, HCV inh inconclusive, VACV mCherry inh inconclusive (no result: Sm TGR block)
NC(=S)N/N=C/c1ccccc1OCc1cccc(Cl)c1	VACV Venus inh 2µM, HCV inh 11µM, FMDV inh inconclusive, VACV mCherry inh 1.8µM (no result: HCMV antiviral)
COc1ccccc1N(CC(=O)NCc1ccccc1C)S(=O)(=O)c1ccc(C)cc1	none
CCCCNc1c(-c2ccc(OC)c(SC(C)CC)c2)nc2cnccn12 (stereo not given)	HCV inh inconclusive, FMDV inh inconclusive, VACV mCherry inh inconclusive (no result: Sm TGR block)
CCN(C(=O)COC(=O)C12CC3CC(CC(NC(C)=O)(C3)C1)C2)C1CCCCC1	none
Cc1ccc(C)c2nc(Cl)c(C3NC(=O)c4ccccc4N3)cc12 (stereo not given)	none (no result: VACV Venus inh, VACV mCherry inh)
O=C(c1ccccc1-n1cccn1)N1CCc2c([nH]c3ccccc23)C1c1ccccn1 (stereo not given)	HCMV antiviral inconclusive, VACV mCherry inh inconclusive
CC(C)CN1CCC2(CC1)CCN(S(C)(=O)=O)CC2	none (no result: VACV Venus inh, HCMV antiviral, Sm TGR block, HCV inh, VACV mCherry inh)
Cc1cccc(NC(=O)CN(C)C(=O)c2ccc(N3CCCCCC3)c([N+](=O)[O-])c2)c1C	HCMV antiviral inconclusive, HCV inh inconclusive (no result: Sm TGR block)
Cc1ccc(NC(=O)Cn2c(=O)n(CCCC(=O)NCc3ccc4c(c3)OCO4)c(=O)c3ccccc32)cc1	none (no result: HCV inh)
COCCOc1ccc(C(F)(F)F)cc1Nc1nc2ccccc2o1	HCV inh 14µM, VACV mCherry inh inconclusive
Cc1ccc(-c2cc(C(=O)NCCCN3CCCC3)c3ccccc3n2)cc1C	HCV inh 22.4µM
COC(=O)CCCC1=CC2=C(c3ccccc3)C(=O)C(C)(OC(=O)C3CCCC3)C(=O)C2=CN1C(CO)CO (stereo not given)	Sm TGR block 40µM
O=[N+]([O-])c1cc2oc3c(c2c(C=NCc2ccccc2)c1O)CCCC3	HCV inh inconclusive
CC(C)CN=Cc1c(O)c([N+](=O)[O-])cc2oc3c(c12)CCCC3	FMDV inh 31.6µM
O=C1C=CC2C3C(=O)N(c4ccccc4)C(=O)C3C1N2Cc1ccccc1 (stereo not given)	VACV Venus inh inconclusive, HCMV antiviral -78, HCV inh inconclusive, FMDV inh 10µM, VACV mCherry inh 28µM (no result: Sm TGR block)
CC1CCN(c2ccc(NC(=O)c3ccc([N+](=O)[O-])o3)cc2)CC1	VACV Venus inh 10µM, HCMV antiviral -98, HCV inh inconclusive, VACV mCherry inh 11µM
S=C(Nc1cccc(Cl)c1)N1CCN(c2ccccn2)CC1	none (no result: VACV Venus inh, VACV mCherry inh)
O=C(N/N=C/c1ccc2cccc(OCc3ccccc3)c2n1)c1ccc(Br)cc1	VACV Venus inh inconclusive, HCV inh inconclusive, FMDV inh inconclusive
